TbPYK inhibitor: qHTS of Trypanosoma Brucei Inhibitors. TbPYK enzyme, Kinase-Glo Plus ATP luminescence, 45 min. Potency, µM (series often up to 76.8 µM), for inactives: top-dose activity, negative = inhibition, hits mostly inhibitors. 410,000 compounds, 0.12% hits; also: nearly all actives have a fitted effect of over 50% in size
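T. brucei PYK with substrate was exposed to pin-transferred compounds across a concentration series, then started with 130 uM ADP (final). After 45 min at room temperature, Kinase-Glo Plus luminescence was read, normalized and curve-fitted.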
Giardia FBPA inh-1: qHTS Assay for Inhibitors of Fructose-1,6-bisphosphate Aldolase from Giardia Lamblia. Potency, µM (series often up to 59.6 µM), inactives show at the top dose activity, negative = inhibition, usual class: inhibitors. 290,000 compounds, 0.71% hits. purified Giardia FBPA; also: nearly all actives have a fitted effect of over 55% in size
Target sequence (A8B2U2 whole entry, looked up): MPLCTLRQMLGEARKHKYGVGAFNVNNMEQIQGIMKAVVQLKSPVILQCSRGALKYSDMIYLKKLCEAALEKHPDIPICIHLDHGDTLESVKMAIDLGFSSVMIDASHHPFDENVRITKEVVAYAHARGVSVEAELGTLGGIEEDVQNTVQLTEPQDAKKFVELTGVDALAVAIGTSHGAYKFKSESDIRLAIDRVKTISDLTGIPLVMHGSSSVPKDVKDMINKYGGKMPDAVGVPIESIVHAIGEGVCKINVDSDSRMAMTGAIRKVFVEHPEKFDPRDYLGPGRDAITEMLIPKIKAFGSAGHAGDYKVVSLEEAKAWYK
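40 nM FBPA preincubated 10 min at RT with compound (up to 57.5 uM final), then substrate plus GAPDH/TPI/NAD/arsenate coupling and diaphorase/resazurin added. Fluorescence read after 20 min at RT, 525/598 nm.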
RE007 growth inh: qHTS Assay for Inhibitors of the HIV-1 protein Vpr | S. pombe RE007 Vpr strain, BacTiter-Glo ATP luminescence, 24 h | Potency, µM (top dose mostly 92.2 µM), inactives show at the highest dose activity change, negative = less growth, hits mostly inhibitors | 360,000 compounds, 0.21% hits | AID 651644, 2012; active = well fitted falling curve with a large enough effect; inconclusive = small, poorly fitted or top-dose-only effect; inactive = no such curve, though single readings can be large or run the other way; also: nearly all actives have a fitted effect of over 50% in size
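Fission yeast strain RE007, carrying one chromosomally integrated HIV-1 vpr copy, was seeded at OD 0.01 in PMG+AL medium with 23 nL pinned compound. After 24 h at 30 °C and 99% humidity, viability was read by BacTiter-Glo luminescence.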
LmPK inhibitor: qHTS Assay for Inhibitors of Leishmania Mexicana Pyruvate Kinase (LmPK) | purified LmPK, Kinase-Glo ATP luminescence, 1 h | Potency, µM (top dose mostly 57.5 µM), without a hit: top-dose activity change, negative = inhibition, usual class: inhibitors | Q27686 | 290,000 compounds, 0.37% hits
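qHTS format; LmPK 0.1 nM; substrates PEP 0.5 mM and ADP 0.1 mM. One-hour room-temperature incubation, then coupled luciferase luminescence; 0.5 nM enzyme wells mark activation.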
Giardia growth: qHTS Assay for Inhibitors of Fructose-1,6-bisphosphate Aldolase from Giardia Lamblia: Giardia lamblia growth inhibition; shares compounds with Giardia FBPA inh-1; Giardia lamblia trophozoite growth inhibition; Potency, µM (highest dose often 57.5 µM), for inactives: top-dose activity change, negative = inhibition, most hits filed as inhibitors; 1,500 compounds, 5% hits; AID 2785, 2010;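 also: trophozoites exposed to compound for 48 h at 37 °C; nearly all actives have a fitted effect of over 70% in size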
Mammalian tox: qHTS Assay for Inhibitors of Fructose-1,6-bisphosphate Aldolase from Giardia Lamblia: Mammalian cellular toxicity. Potency, µM (titrated, usually from 57.5 µM), inactives show top-dose viability change, negative = toxicity, hits mostly inhibitors. shares compounds with Giardia FBPA inh-1. 1,500 compounds, 4% hits. mammalian cell viability counter-screen, qHTS;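 also: Chinese hamster ovary cells used as mammalian cytotoxicity surrogate; viability measured as cellular ATP by luminescence; compound exposure lasted 48 h before reading; nearly all actives have a fitted effect of over 60% in size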
Giardia FBPA inh-2: qHTS Assay for Inhibitors of Fructose-1,6-bisphosphate Aldolase from Giardia Lamblia: Primary screen confirmation | shares compounds with Giardia FBPA inh-1 | purified Giardia aldolase enzyme activity, qHTS | Potency, µM (doses to about 57.5 µM), without a hit: top-dose activity change, negative = inhibition, actives largely listed as inhibitors | 1,500 compounds, 5% hits; also: nearly all actives have a fitted effect of over 45% in size
Rabbit aldolase: qHTS Assay for Inhibitors of Fructose-1,6-bisphosphate Aldolase from Giardia Lamblia: Rabbit FBPA Selectivity | Rabbit muscle FBPA enzyme inhibition, selectivity counter-screen | AID 2794, 2010 | Potency, µM (series often up to 57.5 µM), for inactives: top-dose activity, negative = inhibition, most hits filed as inhibitors | shares compounds with Giardia FBPA inh-1 | 1,500 compounds, 4% hits; also: nearly all actives have a fitted effect of over 60% in size
Target sequence (P00883 whole entry, looked up): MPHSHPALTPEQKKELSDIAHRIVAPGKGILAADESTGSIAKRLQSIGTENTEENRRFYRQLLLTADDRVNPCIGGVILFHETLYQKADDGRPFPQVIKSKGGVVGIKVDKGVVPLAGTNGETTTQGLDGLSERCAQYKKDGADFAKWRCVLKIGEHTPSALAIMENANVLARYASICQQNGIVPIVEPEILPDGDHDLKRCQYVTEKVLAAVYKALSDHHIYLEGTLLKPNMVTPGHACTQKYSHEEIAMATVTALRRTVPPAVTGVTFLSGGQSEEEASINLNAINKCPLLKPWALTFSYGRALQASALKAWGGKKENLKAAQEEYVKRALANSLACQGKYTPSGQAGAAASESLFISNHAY
GAPDH counter: qHTS Assay for Inhibitors of Fructose-1,6-bisphosphate Aldolase from Giardia Lamblia: Coupling assay counterscreen confirmation; shares compounds with Giardia FBPA inh-1; GAPDH coupling enzyme counterscreen, biochemical, qHTS; Potency, µM (top dose mostly 57.5 µM), without a hit: top-dose activity change, negative = inhibition, hits mostly inhibitors; 1,500 compounds, 6% hits; AID 2795, 2010; also: nearly all actives have a fitted effect of over 55% in size
The depositor's hits bear a star; ? = inconclusive; . = no result given; [ ] = dose if it differs, or a comment. The list is not random: actives were taken first. Their share in the collection is about 0.95%. Unless noted, calls follow the shape of the dose curve; as a rule, active = well fitted curve in the direction sought with a large enough effect; inconclusive = small, poorly fitted or top-dose-only effect, or another doubt; inactive = no such curve, though single readings can be large; an effect the other way counts as inactive or inconclusive. % is scaled to controls: 0 for no effect and ±100 for the full control effect; potency is read from the fitted curve at half-maximal effect.

SMILES	TbPYK inhibitor	Giardia FBPA inh-1	RE007 growth inh	LmPK inhibitor	Giardia growth	Mammalian tox	Giardia FBPA inh-2	Rabbit aldolase	GAPDH counter
S=C(NCC1CCCO1)N1CCN(c2ccccc2)CC1 (stereo unspecified)	2%	6%	5%	-10%	.	.	.	.	.
Cn1c(SCC(=O)c2ccc(O)c(O)c2)nnc1-c1cccs1	-5%	5µM*	-11%	-3%	10%[38.3 µM]	-27%	?	-9%	-10%
C=CCn1c(-c2ccccc2OC)n[nH]c1=S	?	-24%	3%	-19%	.	.	.	.	.
O=P(O)(O)OC[C@@H](O)CO	0%	.	.	.	.	.	.	.	.
Cc1ccc(CN(Cc2ccccc2)C(=S)NCC(=O)NCc2cccnc2)o1	-22%	16µM*	4%	-12%	-12%	-12%	3%	5%	4%
CSCCC(=O)Nc1nc(-c2ccccn2)cs1	-9%	16µM*	-1%	9%	14µM*	-21%	-4%	-4%	-3%
O=C(COC(=O)c1cncc(Br)c1)Nc1ccc(F)c(F)c1F	-2%	.	20%	.	.	.	.	.	.
CN(C)S(=O)(=O)c1ccc(NC(=S)NC(=O)c2ccc(Br)o2)cc1	.	16µM*	.	-6%	3%[10.4 µM]	-8%	1%	7%	15%
O=C(O)CNC(=O)CC1S/C(=N/N=C2\CSC(=O)N2)NC1=O (stereo unspecified)	-2%	5.6µM*	10%	27%	13%[38.3 µM]	4%	-10%	8%	-8%
NC(=S)N/N=C/c1ncc(C(F)(F)F)cc1Cl	0%	6.3µM*	-9%	3%	3%[10.4 µM]	?	-18%	4%	?
c1ccc(OCCOCCN2CCOCC2)cc1	-13%	2%	-15%	-2%	.	.	.	.	.
Cc1cccc(OCc2nn[nH]n2)c1C	2%	14µM*	3%	-4%	26%	-4%	4%	13%	16%
COc1ccc(CN2CCN(Cc3ccco3)CC2)cc1OC	0%	13µM*	-26%	-3%	-6%[10.4 µM]	-6%	0%	8%	8%
COc1ccc(N/C=C2\CCOC2=O)cc1	-2%	-6%	11%	-4%	.	.	.	.	.
COc1ccc(NC(=S)N(CCCN2CCOCC2)C(C)c2cc3cccc(OC)c3o2)cc1 (stereo unspecified)	-6%	11µM*	10%	1%	?	0%	-2%	2%	5%
O=C(/C=C/c1ccco1)Nc1nc(-c2ccccn2)cs1	-26%	18µM*	3%	11%	?	?	-13%	-10%	-7%
O=c1c(Br)c(Br)cnn1-c1ccccc1	5%	-3%	?	3%	.	.	.	.	.
CCN(CC(=O)NCc1ccccc1Cl)CC(=O)Nc1c(F)cccc1F	5%	18µM*	2%	-6%	44%	0%	8%	4%	11%
Cn1c(NCc2ccccc2)nc2cc(-c3ccccc3)sc2c1=O	0%	.	4%	.	.	.	.	.	.
O=C(c1cc(Cc2n[nH]c(=O)c3ccccc23)ccc1F)N1CCN(C(=O)C2CC2)CC1	4%	.	.	.	.	.	.	.	.
Cc1nnc(SCc2cc(=O)[nH]c(=S)[nH]2)s1	-22%	7.9µM*	17%	0%	-25%	0%	5%	7%	13%
O=c1c(-c2cccnc2)nc2ccccc2n1C(c1ccccn1)c1nc2ccccc2[nH]1 (stereo unspecified)	.	.	-11%	.	.	.	.	.	.
CNC(=S)N/N=C/c1ccccc1OCC(=O)O	9%	20µM*	-5%	0%	?	-2%	-8%	-1%	-7%
Cc1cc(=O)[nH]c(SCC(=O)c2ccc(O)c(O)c2)n1	-4%	8.9µM*	4%	16%	?	12%	?	-27%	-4%
C/C(=N/O)c1ccccn1	-1%	3.2µM*	8%	4%	0%[38.3 µM]	-19%	-21%	13%	?
SMILES	TbPYK inhibitor	Giardia FBPA inh-1	RE007 growth inh	LmPK inhibitor	Giardia growth	Mammalian tox	Giardia FBPA inh-2	Rabbit aldolase	GAPDH counter
O=C(Nc1nnc(C2=COCCO2)o1)c1ccc(F)cc1	-5%	32µM*	-19%	4%	?	5%	-7%	-12%	-10%
O=C(O)CC(CC(=O)Nc1nncs1)c1ccccc1 (stereo unspecified)	6%	-1%	?	-5%	.	.	.	.	.
NC(=O)c1cc([N+](=O)[O-])c(Cl)cc1NCc1ccccn1	0%	.	-9%	.	.	.	.	.	.
c1ccc(CCN(Cc2ccccc2)C2CCN(C3CCCC3)CC2)cc1	-29%	20µM*	-16%	?	45µM*	-8%	6%	1%	3%
COc1ccc(NC(=O)Cn2nnc(C(=O)NCc3ccc4c(c3)OCO4)c2N)c(OC)c1	-17%	-3%	1%	1%	.	.	.	.	.
CCN1CCN(CCOCCOc2ccccc2)CC1	11%	25µM*	10%	-1%	?	0%	4%	0%	14%
CCN(CC)CCN(Cc1cc2cc3c(cc2[nH]c1=O)OCCO3)C(=S)NCC1CCCO1 (stereo unspecified)	-4%	7.9µM*	-11%	6%	31%	-8%	7%	0%	-20%
CCOC(=O)N1CCN(CC(=O)Nc2nnc(C(F)(F)F)s2)CC1	22%	5µM*	0%	-3%	?	-6%	7%	6%	-10%
COc1ccc(NS(=O)(=O)c2c(C)cc(C)cc2C)cn1	0%	?	-2%	-11%	-13%[38.3 µM]	1%	-17%	-20%	-20%
O=C(Nc1ccc2oc(-c3ccccc3)nc2c1)C1CCCO1 (stereo unspecified)	-3%	-1%	-21%	-17%	.	.	.	.	.

Screens (PubChem BioAssay)
